Results published in PubChem BioAssay AID2546 (National Center for Advancing Translational Sciences (NCATS), 2010).
Among all 310,000 compounds or so, about 11,000 (3.5%) were called active. About 8% were inconclusive and are not listed. Shown is part of a subset that was picked to be rich in actives. Values without a mark were called inactive. The call rests on the fitted dose curve; in most records, active means well fitted inhibition curve with a large enough effect; inconclusive means small, poorly fitted or top-dose-only effect, or effect the other way; inactive means flat fitted curve, though single readings scatter.

Experiment: VP16 counterscreen qHTS for inhibitors of ROR gamma transcriptional activity;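 further: Gal4-VP16 expression switched on by copper sulfate through the metallothionein promoter; nearly all actives have a fitted effect of over 50% in size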
Details: Drosophila S2 Gal4-VP16 UAS-luciferase, luminescence, 20 h; series mostly up to 53.6 µM; activity, negative = inhibition: at the top concentration
On the % scale 0 is the no-effect control and ±100 the full control effect; potency means the concentration at half of the fitted maximal effect.

| SMILES | activity, negative = inhibition | Potency |
| --- | --- | --- |
| O=c1oc2ccccc2cc1-c1cn(-c2ccccc2)c(=S)[nH]1 |  | 1.78 µM (active) |
| COc1cc(C)c(C)cc1S(=O)(=O)N1CCCc2ccccc21 | -8.46% |  |
| O=C(Cn1cnc2ccccc21)Nc1ccccc1-c1ccccc1 | -5.47% |  |
| Cn1c(=O)c2c(nc(NCc3ccccc3)n2CC(N)=O)n(C)c1=O | -1.04% |  |
| C[C@H](NC(=O)OC(C)(C)C)c1nnc(SCC(N)=O)o1 | 8.92% |  |
| COc1ccc(CN2CN(C(C)C)CSC2=S)cc1 | 5.57% |  |
| CCc1ccc(N(CC(=O)NCc2cccnc2)S(=O)(=O)c2ccccc2)cc1 |  | 14.1 µM (active) |
| Cc1cnc(NC(=O)c2ccccn2)s1 |  | 4.47 µM (active) |
| FC(F)(F)c1nnc2c3ccccc3c(Cl)nn12 | -10.7% |  |
| Cc1ccc(CSc2nsc(C)c2C#N)cc1 | 1.45% |  |
| CCCn1cc(S(=O)(=O)c2ccc(C)cc2)c(=O)c2cc(OCC)ccc21 | 1.59% |  |
| CCSc1nc2sc3c(c2c(=O)[nH]1)CC(C)(C)OC3 | 1.94% |  |
| CCOC(=O)CCNC(=O)N1CCCC(C(=O)c2ccccc2SC)C1 (centres undefined) | 7.34% |  |
| O=C(CCC(=O)Nc1ccccc1)N/N=C/c1ccccc1F | 19% |  |
| O=C(N/N=C/c1ccccn1)C12CC3CC(CC(C3)C1)C2 |  | 20 µM (active) |
| COC(=O)c1ccc(CNC(=O)c2ccc3oc(C(C)C)nc3c2)cc1 | -1.6% |  |
| CCCn1c(=S)[nH]c2ccc(C(F)(F)F)cc21 | 1.78% |  |
| O=C(Nc1ccc2c(c1)OCCO2)c1ccc(Cl)c(S(=O)(=O)N2CCCCC2)c1 | 0.74% |  |
| Cc1ccc(NS(=O)(=O)c2ccc(C)c(NC(=O)COc3ccc4ccccc4c3)c2)c(C)c1 | -3.61% |  |
| CC(=O)Nc1ccc(S(=O)(=O)NC2Cc3ccccc3C2)cc1 | 4.49% |  |
| CC(=O)Nc1ccc(S(=O)(=O)N(C)CC(=O)NCCC2=CCCCC2)cc1 | -2.68% |  |
| COCCN1CCN(C(=O)c2cc(COc3ccc(F)cc3Cl)on2)CC1 | -13.8% |  |
| Cc1ccc(CNS(=O)(=O)c2ccc3c(c2)N(C)CCO3)cc1 | -0.865% |  |
| CCCCN(C)CCCNC(=O)c1cc(-c2cccs2)nc2ccccc12 | -4.43% |  |
| COc1ccccc1N1CCN(S(=O)(=O)c2ccc3c(c2)NC(=O)CS3)CC1 | 1.7% |  |
| COc1ccc(-n2c(C)csc2=S)cc1 | 2.5% |  |

| SMILES | activity, negative = inhibition | Potency |
| --- | --- | --- |
| CCOc1ccc(C(=O)NC(=S)Nc2ccc(N3CCOCC3)c(Cl)c2)cc1[N+](=O)[O-] |  | 3.98 µM (active) |
| CCOC(=O)c1c(S(=O)(=O)NCC(=O)Nc2ccc(C)cc2)c(C)n(C)c1C | 0.589% |  |
| CN(Cc1ccccc1)C(=O)C1CCCN(c2ncnc3c2nc2n3CCCCC2)C1 (centres undefined) | 3.49% |  |
| O=C(Nc1ccccc1Cl)/C(Cl)=C(\Cl)S(=O)c1ccccc1 (centres undefined) |  | 0.794 µM (active) |
| CC(NCC(=O)Nc1cc(Cl)cc(Cl)c1)c1ccccc1 (centres undefined) | -25.8% |  |
| COc1ccc(C(=O)NC(C)c2nccs2)cc1OC1CCN(C(C)C)CC1 (centres undefined) | -4.74% |  |
| COc1ccc(-c2[nH]ncc2/C=N/NC(=O)c2cc(Br)ccc2O)c(OC)c1 |  | 0.891 µM (active) |
| C/C(=N\NC(=S)NCc1ccccc1)c1ccc(Cl)cc1 |  | 0.794 µM (active) |
| S=C(NCCC1=CCCCC1)Nc1ccccc1 |  | 5.62 µM (active) |
| OC(c1nc2ccccc2[nH]1)C(O)C(O)C(O)c1nc2ccccc2[nH]1 (centres undefined) | -6.56% |  |
| O=C(O)CCCn1c(=O)c2cccn2c2ccc(F)cc21 | 2.07% |  |
| C=CCn1c(C23CC4CC(CC(C4)C2)C3)n[nH]c1=S |  | 2.51 µM (active) |
| Cc1ccc(S(=O)(=O)Oc2ccc(/C=N/NC(=O)c3ccncc3)cc2)cc1 | 6.78% |  |
| CSc1ncccc1C(=O)Nc1ccc(C)cn1 | 3.04% |  |
| CC1CC(C)CN(CCOc2cccc3ccccc23)C1 (centres undefined) | 0.773% |  |
| C=CS(=O)c1sc(Cl)c(N2CCOCC2)c1[N+](=O)[O-] (centres undefined) |  | 3.98 µM (active) |
| COc1cccc2cc(C(=O)NCc3ccc(C)cc3)c(=N)oc12 | -2.34% |  |
| Cc1ccc(OCCOc2cccc(/C=N/NC(N)=O)c2)cc1 | -10.6% |  |
| COc1ccc(NC(=O)c2cc(-c3cc(OC)c(OC)c(OC)c3)nc3ccccc23)c(OC)c1 | 0.317% |  |
| O=c1c2ccccc2nc2n1C(CSCc1ccccc1)CS2 (centres undefined) | 5.71% [at 0.365 µM] |  |
| CC(C)c1nc2cc(C(=O)NC(C)c3cnn(C)c3)ccc2o1 (centres undefined) | 25.6% |  |
| Cc1cccc(-n2ncc(Cl)c(Cl)c2=O)c1 |  | 14.1 µM (active) |
| Cc1ccc(N2CCN(C(=O)c3cccs3)CC2)c(C)c1 | -5.29% |  |
| COC(=O)C1[C@H]2SC(C)(C)C(C(=O)OC)N2C(=O)N1Cc1nc2ccccc2s1 (some centres undefined) | 0.77% |  |
| Cn1nccc1C(=O)N1CCCC(C(=O)c2ccc(Oc3ccccc3)cc2)C1 (centres undefined) | -13.8% |  |
| Oc1ccc2ccccc2c1N=Nc1nccs1 |  | 3.55 µM (active) |

| SMILES | activity, negative = inhibition | Potency |
| --- | --- | --- |
| O=C(O)c1ccccc1-c1ccccc1C(=O)Nc1nccs1 | -6.71% |  |
| CCOc1ccc(C(=O)COC(=O)c2ccc(-n3cnnn3)cc2)cc1 | 0.0156% |  |
| Cc1ccc(/C=N/NC(=O)C2=NNC(c3ccccc3)(c3ccccc3)C2)c(O)c1 |  | 1.26 µM (active) |
| Cc1sc2nc(SCCO)n(-c3ccccc3)c(=O)c2c1C | -3% |  |
| O=c1[nH]c2cccnc2n1-c1ccc([N+](=O)[O-])cc1 | -8.8% |  |
| CC(C)(C)OC(=O)N/N=C/c1cn(-c2ccccc2)nc1-c1cccnc1 | -14% |  |
| Cn1c(=O)[nH]c(=O)c2c1nc(N1CCN(C(c3ccccc3)c3ccccc3)CC1)n2CCO | -3.53% |  |
| O=C(/C=C/c1ccc(F)cc1)NC(=S)NNC(=O)c1cccnc1 |  | 10 µM (active) |
| C=CCNC(=O)CSc1nc2scc(-c3ccco3)c2c(=O)n1CC=C | 2.38% |  |
| COc1cc(NS(=O)(=O)c2ccc(NC(=S)NC(=O)c3ccccc3)cc2)nc(OC)n1 | 10.4% |  |
| CC(=O)Nc1cccc(C(=O)OCN2C(=O)c3ccccc3C2=O)c1 | -7.7% |  |
| O=C(NNS(=O)(=O)c1ccc(F)cc1)c1ccc([N+](=O)[O-])cc1Cl | 2.59% |  |
| COc1ccc(NC(=S)NCC2CCN(c3ccc(OC)cc3)C2)cc1 (centres undefined) |  | 4.47 µM (active) |
| CCOC(=O)c1c(NC(=S)Nc2ccccc2)sc2c1CCN(C)C2 | -15.1% |  |
| Cc1onc(C(=O)Nc2ccc3c(c2)OCO3)c1[N+](=O)[O-] | -0.154% |  |
| O=S(=O)(NC1CCCCC1N1CCCCC1)c1ccc(Cl)cc1 (centres undefined) | -10.5% |  |
| Cc1ccc(-c2ccnc3[nH]n(-c4ccccc4)c(=O)c23)cc1 | -8.24% |  |
| COc1ccc(CN2CN(C3CCCC3)CSC2=S)cc1 |  | 11.2 µM (active) |
| Cc1ccc2c(=O)cc(C(=O)NCCc3ccc(S(N)(=O)=O)cc3)oc2c1C | -14.1% |  |
| Cc1cccc(NC(=S)NCCc2ccc(F)cc2)c1C |  | 6.31 µM (active) |
| COc1cc(/C=N/NC(=O)Cc2ccccc2)cc(OC)c1OC | -3.11% |  |
| COc1ccc(CNC(=O)/C(C#N)=C/c2cccc(OC)c2OC)cc1 | -3.25% |  |
| COc1ccccc1NC(=S)N1CCN(C(c2ccccc2)c2ccccc2)CC1 |  | 20 µM (active) |
| COc1ccc(-c2c(C)cc3oc(=O)cc(-c4ccccc4)c3c2C)cc1F | 6.07% |  |
| CCCCCCn1cc(C(=O)O)c(=O)c2cc(F)c(N3CCCCC3)cc21 | -9.72% |  |
| O=C(c1ccccc1)c1ccc(C(=O)N2CCN(c3ccccc3)CC2)cc1 | -20.3% |  |

| SMILES | activity, negative = inhibition | Potency |
| --- | --- | --- |
| COC(=O)COc1ccc(S(=O)(=O)Nc2ccc(NC(C)=O)cc2)cc1 | -5.35% |  |
| CCN(CC(=O)Nc1cccc(S(N)(=O)=O)c1)Cc1nc2ccccc2c(=O)[nH]1 |  | 7.94 µM (active) |
| CC1CC(C)CN(c2ccc(S(=O)(=O)N3CCOCC3)cc2)C1 (centres undefined) | -4.83% |  |
| CCc1ccc(NC(=O)CS(=O)CC(=O)NCCCc2ccccc2)cc1 (centres undefined) | -1.7% |  |
| O=C(Nc1ccc(N2CCCC2=O)cc1)c1cncc(Br)c1 | 15.5% |  |
| Cc1cc(C)c2c(NC(=O)C3CC3)nn(C)c2n1 | 1.02% |  |
| Cc1cccc(OCc2ccc(C(=O)Nc3ccc(F)cc3)cc2)c1 | -0.168% |  |
| O=c1c(-c2cccc(Cl)c2)c[nH]n1-c1ccccc1 | 5.03% |  |
| O=C(COC(=O)c1n[nH]c2ccccc12)NCc1ccccc1 | 7.8% |  |
| COc1ccc(C(=O)N2CCCC(C(=O)c3ccccc3OC)C2)cc1OC (centres undefined) | 2.57% |  |
| COc1cccc(OC)c1C(=O)NC(=S)Nc1ccc(N2CCOCC2)c(Cl)c1 | -28.6% |  |
| Cc1c(CC(=O)NCC(=O)NCC(=O)O)c(=O)oc2cc3oc4c(c3cc12)CCCC4 | -3.98% |  |
| O=C(CCC(=O)N/N=C/c1ccc(Br)o1)N/N=C/c1ccc(Br)o1 | -5.41% |  |
| COc1ccccc1N1CCN(C(=O)CCS(=O)(=O)c2ccc3c(c2)NC(=O)C(C)S3)CC1 (centres undefined) | -26.4% |  |
| CC(C)CCn1c(=O)c2c(nc3n2CCCN3Cc2ccccc2)n(C)c1=O | -14.9% |  |
| Cc1cccc(C(=O)NC(=S)N2CCN(c3ccc([N+](=O)[O-])cc3)CC2)c1 |  | 1 µM (active) |
| Cc1ccccc1NC(=O)Nc1ccccc1N1CCCCC1 | 0.145% |  |
| O=C(Nc1ccccc1)N1CCN(Cc2ccccc2)CC1 | 5.98% |  |
| CC1COc2ccccc2N1C(=O)c1ccc(F)cc1 (centres undefined) | 8.51% |  |
| Cc1ccc(NC(=O)C2CCCN2S(=O)(=O)c2cccc3cccnc23)c(C)c1 (centres undefined) | 16.3% |  |
| Cc1csc(NC(=S)Nc2cccc(Cl)c2)n1 |  | 1 µM (active) |
| O=C(NCc1ccccn1)c1cc(-c2ccccc2Cl)on1 | 13.9% |  |
| Cc1nn(-c2ccccc2)c(C)c1C(=O)OCC(=O)NC(=O)NC1CCCCC1 | 1.2% |  |
| CCC(=O)N1c2ccc(S(=O)(=O)NCc3ccco3)cc2CC1C (centres undefined) | -10.7% |  |
| NS(=O)(=O)c1ccc(N=Nc2c(O)[nH]c3ccc(Br)cc23)cc1 | -23.4% |  |
| COC(=O)c1cc(-c2cccs2)nc2ccccc12 | -5.93% |  |
